TDP1 cell CPT: DT40-hTDP1 cell growth loss with CPT. chicken DT40 Tdp1-/-;hTDP1 cells + 20 nM CPT, ATP luminescence, 48 h. hit rate 12% among 420,000. Potency, µM (titrated, usually from 46.2 µM), for inactives: at the top dose activity change, negative = growth inhibition, hits mostly inhibitors. AID 686979; also: potency is read from the fitted curve at half-maximal effect; nearly all actives have a fitted effect of over 55% in size
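Chicken DT40 Tdp1-/- cells complemented with human TDP1, 400 cells/well, exposed to compounds plus 20 nM camptothecin for at least 48 h at 37 C; viability read as ATP content by CellTiter-Glo luminescence.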
HT1080 IDH1KD tx: toxicity to HT-1080 IDH1 knockdown cells (counter line); Potency, µM (titrated, usually from 46.1 µM), for the others: at the top dose activity, negative = toxicity, most hits filed as cytotoxic; HT-1080 IDH1 knockdown viability, ATP luminescence, 48 h; hit rate 2% among 360,000; AID 686971;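 also: potency is read from the fitted curve at half-maximal effect; 0% = DMSO wells and -100% = cell-free medium wells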
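HT-1080-IDH1KD cells (IDH1 knocked down), 750/well in RPMI with 5% FBS, treated with compound 48 h at 37 degrees C. Viability by CellTiter-Glo luminescence, normalised to DMSO and no-cell wells; concentration-response curves classed.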
HT1080-NT tox: kills 2HG-producing HT-1080-NT fibrosarcoma cells; hit rate 1.6% among 360,000; HT-1080-NT fibrosarcoma viability, CellTiter-Glo ATP luminescence, 48 h; Potency, µM (titrated, usually from 46.1 µM), without a hit: at the highest dose activity, negative = less viability, usual class: cytotoxic;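 also: NT is the 2HG producing partner of a matched IDH1 knockdown line; potency is read from the fitted curve at half-maximal effect; 0% = DMSO-treated cells and -100% = media-only wells without cells; nearly all actives have a fitted effect of over 55% in size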
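A 48-hour cytotoxicity screen used HT-1080-NT cells plated 2 hours before compound delivery. ATP-based CellTiter-Glo luminescence measured viability, normalized to DMSO and no-cell controls.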
ELG1 DNA repair: ELG1-dependent DNA repair inhibition | HEK293T ELG1-luciferase reporter, luminescence, 16 h; DNA damage induced by 5-fluorouridine | Potency, µM (top dose mostly 46.1 µM), inactives show at the top dose activity change, negative = inhibition, usual class: inhibitors | hit rate 2.3% among 330,000; also: potency is read from the fitted curve at half-maximal effect; nearly all actives have a fitted effect of over 55% in size
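Quantitative HTS, concentration-response format. 2,000 cells/well co-treated with 5-fluorouridine and compound, 16 hr in 5% CO2 at 37 °C; ONE-Glo luminescence read after 30 min.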
DT40 TDP1 no CPT: qHTS for Inhibitors of human tyrosyl-DNA phosphodiesterase 1 (TDP1): qHTS in cells in absence of CPT; hit rate 15% among 420,000; DT40 Tdp1-/- hTDP1 cells, no CPT, ATP luminescence, 48 h; Potency, µM (titrated, usually from 46.2 µM), for inactives: at the highest dose activity change, negative = growth inhibition, hits mostly inhibitors; AID 686978, 2013; also: potency is read from the fitted curve at half-maximal effect; nearly all actives have a fitted effect of over 55% in size
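Chicken DT40 Tdp1-/- cells complemented with human TDP1, screened without camptothecin (DMSO vehicle only), 400 cells/well. Compounds pin-transferred, cells incubated at 37 °C for at least 48 hr. Growth read as ATP-dependent luminescence (CellTiter-Glo, 30 min at RT).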
IL1B secr inh: inhibitors of inflammasome signaling (IL-1 beta secretion); THP-1 LPS/ATP IL-1B secretion, AlphaLISA, 16 h; active compounds read low; activity change, % at 57.5 µM; hit rate 4.7% among 360,000; in the data active = activity change below about -50%; inconclusive = mostly about -30% to -49%
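Secreted IL-1B measured by AlphaLISA bead assay after 16 h compound exposure of THP-1 cells; compounds (final up to 57.5 uM) added 1 h before LPS (250 ng/mL) and ATP (1.25 mM) stimulation; lower signal means less secretion.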
The depositor's hits bear a star; [ ] = another dose, or the depositor's remark. Rows were chosen to be rich in hits. Some 19% of all compounds tested hit in one or more screens of this group. Unless noted, calls follow the shape of the dose curve; as a rule, active = well fitted curve in the direction sought with a large enough effect; inconclusive = small, poorly fitted or top-dose-only effect, or another doubt; inactive = no such curve, though single readings can be large; an effect the other way counts as inactive or inconclusive. Unless noted, % is scaled to controls: 0 for no effect and ±100 for the full control effect.

How did CCn1c(SCc2nc3ccccc3s2)nc2cc(S(=O)(=O)N3CCOCC3)ccc21 do in these assays?
TDP1 cell CPT: 29µM*; HT1080 IDH1KD tx: -4%; HT1080-NT tox: -22%; DT40 TDP1 no CPT: inconclusive; IL1B secr inh: 12

What do the screens show for `Cc1cc(C(=O)OCC(=O)Nc2cccc(S(=O)(=O)N(C)C)c2)c2ccccc2n1`?
TDP1 cell CPT: -21%; HT1080 IDH1KD tx: -5%; HT1080-NT tox: 0%; ELG1 DNA repair: -10%; DT40 TDP1 no CPT: inconclusive; IL1B secr inh: 26

What do the screens show for `CCC(C)NC(=O)CSc1nc2ccccc2c(=O)n1-c1c(C)n(C)n(-c2ccccc2)c1=O` (stereo not given)?
TDP1 cell CPT: 7%; HT1080 IDH1KD tx: 2%; HT1080-NT tox: 6%; ELG1 DNA repair: 17%; DT40 TDP1 no CPT: 0%; IL1B secr inh: -13

How did CCOc1ccc2[nH]cc(C(=O)NCCc3ccccc3)c(=O)c2c1 do in these assays?
TDP1 cell CPT: inconclusive; HT1080 IDH1KD tx: -2%; HT1080-NT tox: -20%; ELG1 DNA repair: inconclusive; DT40 TDP1 no CPT: inconclusive; IL1B secr inh: -54*

How did CCc1ccc(CNC(=O)CCn2ccc3cc(S(=O)(=O)N4CCCC4)ccc32)cc1 do in these assays?
TDP1 cell CPT: 21µM*; HT1080 IDH1KD tx: -27%; HT1080-NT tox: -28%; ELG1 DNA repair: inconclusive; DT40 TDP1 no CPT: inconclusive; IL1B secr inh: -10

What do the screens show for `Cn1ncc2c(Nc3cc(Cl)cc(Cl)c3)ncnc21`?
TDP1 cell CPT: inconclusive; HT1080 IDH1KD tx: 4%; HT1080-NT tox: -1%; ELG1 DNA repair: inconclusive; DT40 TDP1 no CPT: inconclusive; IL1B secr inh: 19

What do the screens show for `CN(C)/C=N/c1nc2nccc(-c3ccccn3)n2n1`?
TDP1 cell CPT: 4%; HT1080 IDH1KD tx: 13%; HT1080-NT tox: 23%; ELG1 DNA repair: 2%; DT40 TDP1 no CPT: -6%; IL1B secr inh: -5

What do the screens show for `COc1cc(NC(=O)Cn2c(=O)n(CC(=O)NCCc3ccc(OC)c(OC)c3)c(=O)c3sccc32)cc(OC)c1`?
TDP1 cell CPT: -29%; DT40 TDP1 no CPT: -26%

Results for COc1ccccc1/C=C/c1ccc2cccc(O)c2n1 ?
TDP1 cell CPT: inconclusive; HT1080 IDH1KD tx: inconclusive; HT1080-NT tox: -18%; ELG1 DNA repair: inconclusive; DT40 TDP1 no CPT: inconclusive; IL1B secr inh: 36

Results for COCCNC(=O)/C(=C/c1ccccc1Cl)c1ccccc1 ?
TDP1 cell CPT: 29µM*; HT1080 IDH1KD tx: -4%; HT1080-NT tox: -1%; ELG1 DNA repair: -15%; DT40 TDP1 no CPT: inconclusive; IL1B secr inh: inconclusive

Results for O=C1CCN(CCCc2ccccc2)CCN1[C@H](CO)Cc1ccccc1 ?
TDP1 cell CPT: inconclusive; HT1080 IDH1KD tx: -7%; HT1080-NT tox: 2%; ELG1 DNA repair: -17%; DT40 TDP1 no CPT: -68%; IL1B secr inh: -3

Results for CCc1ccc(Nc2cc(C)nc3nc(Cc4ccc(Cl)cc4)nn23)cc1 ?
TDP1 cell CPT: 16µM*; DT40 TDP1 no CPT: 9.2µM*

What do the screens show for `Clc1ccccc1-c1nn2c(Cn3cnc4ccccc43)nnc2s1`?
TDP1 cell CPT: inconclusive; HT1080 IDH1KD tx: 1%; HT1080-NT tox: 4%; ELG1 DNA repair: 4%; DT40 TDP1 no CPT: inconclusive; IL1B secr inh: 13

Results for Cc1nc(N2CCOCC2)c2oc3ccccc3c2n1 ?
TDP1 cell CPT: inconclusive; HT1080 IDH1KD tx: -12%; HT1080-NT tox: -10%; ELG1 DNA repair: -23%; DT40 TDP1 no CPT: 18µM*; IL1B secr inh: 7

How did Cc1onc(-c2ccccc2Cl)c1C(=O)NC1C(=O)N2C1SC(C)(C)C2C(=O)O (stereo not given) do in these assays?
TDP1 cell CPT: -2%; DT40 TDP1 no CPT: -7%

What do the screens show for `Cc1cc(-c2cc(NC=O)c3ncc(-c4cccc(C(=O)NCCN(C)C)c4)n3c2)cc(C)c1O`?
TDP1 cell CPT: inconclusive; HT1080 IDH1KD tx: 26µM*; HT1080-NT tox: 26µM*; DT40 TDP1 no CPT: inconclusive; IL1B secr inh: -3

Results for NCC12CC3CC(C1)CC(c1ccc(Br)cc1)(C3)C2 ?
TDP1 cell CPT: 21µM*; HT1080 IDH1KD tx: inconclusive; HT1080-NT tox: inconclusive; ELG1 DNA repair: 4%; DT40 TDP1 no CPT: 15µM*; IL1B secr inh: -77*

What do the screens show for `CCOc1ccc(-c2nn(CC(=O)NC3CCCC3)c3c2cnc2ccc(F)cc23)cc1`?
TDP1 cell CPT: -2%; DT40 TDP1 no CPT: 7%

Results for Cc1noc2ncnc(Nc3ccc(F)cc3)c12 ?
TDP1 cell CPT: 0%; DT40 TDP1 no CPT: -10%

Results for CN(C)c1ccc(C(CNC(=O)c2ccc(C(C)(C)C)cc2)N2CCCC2)cc1 (stereo not given) ?
TDP1 cell CPT: 13µM*; DT40 TDP1 no CPT: 7.3µM*

How did CCCCC(C(=O)NC1CCCC1)N(Cc1ccccc1)C(=O)c1snc(C(N)=O)c1N (stereo not given) do in these assays?
TDP1 cell CPT: inconclusive; HT1080 IDH1KD tx: -21%; HT1080-NT tox: -25%; ELG1 DNA repair: -29%; DT40 TDP1 no CPT: 21µM*; IL1B secr inh: -28

Results for O=C(Nc1ccc(NC(=O)c2cccs2)cc1)c1ccc2c(c1)OCCO2 ?
TDP1 cell CPT: -17%; HT1080 IDH1KD tx: 2%; HT1080-NT tox: -8%; ELG1 DNA repair: 16%; DT40 TDP1 no CPT: -16%; IL1B secr inh: 33

What do the screens show for `COc1ccccc1C(=O)Nc1ccc(N2CCCCC2)cc1`?
TDP1 cell CPT: inconclusive; HT1080 IDH1KD tx: -21%; HT1080-NT tox: -16%; ELG1 DNA repair: inconclusive; DT40 TDP1 no CPT: inconclusive; IL1B secr inh: -22

How did Clc1ccc(CNC2CCN(Cc3ccccc3)CC2)cc1 do in these assays?
TDP1 cell CPT: -98%; HT1080 IDH1KD tx: inconclusive; HT1080-NT tox: -26%; ELG1 DNA repair: -6%; DT40 TDP1 no CPT: inconclusive; IL1B secr inh: -24

How did COc1ccc(CN(C)C(=O)[C@H]2O[C@@H](n3ccc(=O)[nH]c3=O)[C@H](O)[C@@H]2O)cc1OC do in these assays?
TDP1 cell CPT: 19%; HT1080 IDH1KD tx: 2%; HT1080-NT tox: 28%; DT40 TDP1 no CPT: -5%; IL1B secr inh: -24

How did COC(=O)c1c(NC(=O)c2ccc(S(=O)(=O)N3CCCCC3)cc2)sc2c1CCN(C)C2 do in these assays?
TDP1 cell CPT: 4.6µM*; DT40 TDP1 no CPT: 4.6µM*

What do the screens show for `CN(C(=O)COC(=O)c1ccccc1SCC(=O)N1CCCC1)C1(C#N)CCCCC1`?
TDP1 cell CPT: 3%; HT1080 IDH1KD tx: 10%; HT1080-NT tox: 8%; ELG1 DNA repair: inconclusive; DT40 TDP1 no CPT: 11%; IL1B secr inh: 13

What do the screens show for `Cc1cc(CNC(=O)C(C)n2cc([N+](=O)[O-])cn2)c2ccccc2n1` (stereo not given)?
TDP1 cell CPT: inconclusive; HT1080 IDH1KD tx: -11%; HT1080-NT tox: -28%; ELG1 DNA repair: 9%; DT40 TDP1 no CPT: 21µM*; IL1B secr inh: 13

Compound activity deposited in PubChem BioAssay by National Center for Advancing Translational Sciences (NCATS).
